Test results taken from PubChem BioAssay (NCI).
This is part of a sample that, as a whole, favours compounds with a hit. Of some 79,000 tested, about 15% had one in any assay. Calls of active or inactive are those of the source. No stated cut-off is given here; in the data, active means growth inhibition above about 70%; inactive means the rest.

Legend:
[1] = NCI Yeast Anticancer Drug Screen. Data for the rad50 strain (AID 155);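 further: 0% = growth of vehicle-only cultures of the same strain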; details: S. cerevisiae rad50 strain growth inhibition; at 50.0 µM; active compounds read high
How it was run: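 Growth of the mutant yeast was measured after compound exposure and referenced to vehicle-treated cultures.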

[2] = NCI Yeast Anticancer Drug Screen. Data for the mec2-1 strain (AID 157); details: S. cerevisiae mec2-1 strain, at 50.0 µM, active compounds read high
How it was run: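 Test agents were screened against the mec2-1 yeast strain, with defined DNA repair or cell cycle alteration. Growth was scored as inhibition against vehicle-only controls.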

[3] = NCI Yeast Anticancer Drug Screen. Data for the sgs1 mgt1 strain (AID 161);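 further: 0% = growth of cultures given vehicle only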; details: S. cerevisiae sgs1 mgt1 strain, at 50.0 µM, active compounds read high
How it was run: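 Mutant yeast exposed to compound; growth scored against vehicle-only wells.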

[4] = NCI Yeast Anticancer Drug Screen. Data for the cln2 rad14 strain (AID 165);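 further: 0% = growth equal to vehicle treated cultures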; details: S. cerevisiae cln2 rad14 strain, at 50.0 µM, active compounds read high
How it was run: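 Growth of compound-exposed yeast (cln2 rad14 genotype) measured and expressed as inhibition relative to vehicle.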

[5] = NCI Yeast Anticancer Drug Screen. Data for the bub3 strain (AID 167); details: S. cerevisiae bub3 mutant strain, at 50.0 µM, active compounds read high
How it was run: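 Whole-cell yeast assay. The mutant strain was incubated with compounds, and growth inhibition was determined by comparison with vehicle-treated cells.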

[6] = NCI Yeast Anticancer Drug Screen. Data for the mlh1 rad18 strain (AID 175); details: S. cerevisiae mlh1 rad18 strain growth inhibition; at 50.0 µM; active compounds read high
How it was run: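 In this whole-cell yeast screen, a strain with altered DNA damage repair is challenged with compound, and its growth is measured against matched vehicle-treated controls.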

Measured: growth inhibition

CCCCCCCCCCCC(=O)NC(=S)Nc1ccc(C)c(C)c1
inactive: [1] 8.65% | [2] 58.2% | [3] 54.6% | [4] -13.6% | [5] 57.5% | [6] 36.9%

CC1OC(OC2C(OC3C(OC4CCC5(C)C(CCC6(C)C5CC=C5C7CC(C)(C)CCC7(C(=O)O)CCC56C)C4(C)C)OCC(O)C3O)OC(CO)C(O)C2O)C(O)C(O)C1O (stereo not given)
active: [1] 92.8% | [2] 94.4% | [3] 94.3% | [4] 92.3% | [5] 93.8% | [6] 93.8%

O=S1(=O)C(Cl)c2ccccc2-c2ccccc2C1Cl (stereo not given)
inactive: [1] -1.35% | [2] -6.65% | [3] -10.4% | [4] 8.3% | [5] 5% | [6] -9.65%

O=C(Nc1ccc2ccccc2c1)c1ccc(Cl)cc1
inactive: [1] 4.65% | [2] -9.65% | [3] -15.1% | [4] 7.05% | [5] 31.4% | [6] 1.4%

Cc1ccc(S(=O)(=O)OC/C(=C(/c2ccccc2)c2ccc(Cl)cc2)c2ccccc2)cc1
active: [1] 96.8% | [2] 97.5% | [3] 95.8% | [4] 87.3% | [5] 95.3% | [6] 96.6%

COCn1c(C)c(C)c2c(=O)oc(=O)[nH]c21
inactive: [1] -23.2% | [2] 17.7% | [3] -30.6% | [4] -11.3% | [5] 16.6% | [6] -25.5%

Nc1nc(Cc2ccccc2)c(-c2ccccc2)c(-c2nc(N)nc(Cc3ccccc3)c2-c2ccccc2)n1
inactive: [1] -9.6% | [2] 14.4% | [3] -26.4% | [4] -5.15% | [5] -5.2% | [6] 7.85%

c1ccc(N=C2SC(c3ccccc3)CN2C23CC4CC(CC(C4)C2)C3)cc1 (stereo not given)
inactive: [1] -18.4% | [2] -6.5% | [3] -38% | [4] -64.5% | [5] -1.2% | [6] -9.8%

[N-]=[N+]=NC12CC3CC4C5CC(CC41)CC2[C@H]5C3
inactive: [1] 13.1% | [2] -5.35% | [3] -6.1% | [4] -0.55% | [5] -17.1% | [6] -14.4%

CO[C@@]12C[C@@H](C)C3=CCC(C)=C3CC1=C(C)C(=O)O2
inactive: [1] 8.9% | [2] -4.05% | [3] 16.6% | [4] 2.9% | [5] 26.4% | [6] -68.3%

CSc1cnc(N)s1
inactive: [1] 14.6% | [2] 14.8% | [3] 3% | [4] -13.1% | [5] -2.45% | [6] 32.4%

COc1cccc2c(SCC(=O)Nc3ccccc3-c3ccccc3NC(=O)CSc3c4ccccc4nc4c(OC)cccc34)c3ccccc3nc12
inactive: [1] -2.4% | [2] 3.35% | [3] -15.8% | [4] -36% | [5] -2% | [6] -28.8%

CC(C1CCCC1=O)C1CCCC1=O (stereo not given)
inactive: [1] -1.1% | [2] -17.8% | [3] -5.05% | [4] 5.35% | [5] -11.9% | [6] -10.4%

CC(=O)Oc1cc(C(F)(F)F)ccc1C(=O)OC1(C)OC(=O)c2ccc(C(F)(F)F)cc2O1 (stereo not given)
inactive: [1] -34.1% | [2] -12.9% | [3] -21.4% | [4] -2.85% | [5] -13.9% | [6] -16.9%

O=[N+]([O-])c1cc(Cl)ccc1Sc1ccccc1
inactive: [1] 39.6% | [2] 8.25% | [3] 34.3% | [4] 21.9% | [5] 24.7% | [6] 27.3%

CSC(SC)=C1CCCC(=C(SC)SC)C1=O
inactive: [1] -6.95% | [2] -9.3% | [3] -9.55% | [4] 6.95% | [5] -0.45% | [6] -8.9%

ON(CCc1ccncc1)Cc1ccccc1
inactive: [1] 1.6% | [2] -31.1% | [3] -20.1% | [4] 2.95% | [5] -56.3% | [6] 15.5%

Cc1cc(C)nc(Nc2nc3ccc([N+](=O)[O-])cc3[nH]2)n1
inactive: [1] 0.5% | [2] -5.3% | [3] 5.5% | [4] -7.4% | [5] -5.05% | [6] -4.85%

CCOc1cc(/C=N/NC(=O)C(O)C(O)C(O)C(O)CO)ccc1O (stereo not given)
inactive: [1] 1.5% | [2] 38.6% | [3] 27.9% | [4] 4.45% | [5] 39.8% | [6] 30.6%

NCCCNC1CCCCC1
inactive: [1] 8.8% | [2] -27.9% | [3] 2.55% | [4] -0.45% | [5] 1.7% | [6] 12.8%

Cn1c[n+](C)c([S-])n1
inactive: [1] -13.2% | [2] 2.6% | [3] -12.1% | [4] -8.45% | [5] 3% | [6] -5.25%

COc1cc(-c2ccc(Nc3ccccc3C(=O)O)c(OC)c2)ccc1Nc1ccccc1C(=O)O
inactive: [1] -4.45% | [2] 0.2% | [3] 1.05% | [4] 8.15% | [5] 3.8% | [6] -11.9%

O=C(Nc1cccc(O)c1)C(O)C(O)C(O)C(O)CO (stereo not given)
inactive: [1] -10.8% | [2] 14.4% | [3] 18.2% | [4] 10.6% | [5] 9.05% | [6] 10.9%

O=C(NC(Cc1ccccc1)C(=O)N1CCOCC1)c1ccccc1 (stereo not given)
inactive: [1] 6.1% | [2] 12.6% | [3] -1.35% | [4] 3.2% | [5] 1.85% | [6] -0.35%

CC(C)C(O)C(C)(C)C(O)C#N (stereo not given)
inactive: [1] 18.1% | [2] -1.2% | [3] -0.1% | [4] -2.45% | [5] 0.4% | [6] 7.7%

OC(c1ccccc1)(c1c2ccccc2cc2ccccc12)C1CCC1 (stereo not given)
inactive: [1] 16.8% | [2] 20.1% | [3] 0.9% | [4] 9.75% | [5] 13% | [6] -5.65%

NC(=O)N1CCc2ccccc2C1c1ccccc1 (stereo not given)
inactive: [1] -2.95% | [2] -12.7% | [3] -7.55% | [4] -14.4% | [5] 9.25% | [6] -21.4%

C#CC(C)(O)c1ccccc1 (stereo not given)
inactive: [1] -1.15% | [2] -22.1% | [3] -7.75% | [4] -21.6% | [5] -1.95% | [6] -11.6%

NC(=O)C1CC(O)CN1C(=O)c1cccnc1 (stereo not given)
inactive: [1] 11.2% | [2] 19.8% | [3] 15.3% | [4] -7% | [5] 8.9% | [6] 5.35%

COc1cc(CNc2nc3ccccc3n2Cc2ccccc2)cc(CN2CCOCC2)c1O
inactive: [1] -4.4% | [2] 15.7% | [3] 3.7% | [4] 33.3% | [5] 9.55% | [6] 7.55%

CC12C=CC(=O)C=C1CCC1C3CC(F)C(O)(C(=O)CO)C3(C)CC(O)C12F (stereo not given)
inactive: [1] -6.35% | [2] 2.25% | [3] 3.25% | [4] 25.2% | [5] 14.8% | [6] 3.3%

CC(=O)N1C(=O)C(C)(C2=CC(=O)c3ccccc3C2=O)c2ccc(Br)cc21 (stereo not given)
active: [1] 76.8% | [2] 77% | [3] 73.7% | [4] 71.8% | [5] 87%
inactive: [6] 67.2%

CC(C)CC(=O)c1ccc2ccccc2c1O
inactive: [1] -0.1% | [2] -17.1% | [3] 6.7% | [4] -12.2% | [5] -14.2% | [6] 5.95%

CC(C)N1C(=O)c2cccc3c(Br)ccc(c23)C1=O
active: [1] 97.8% | [2] 99.3% | [3] 97.2% | [4] 98.4% | [5] 99.2% | [6] 98.5%

O=c1c2c(nc3n1CCC3)sc1c(O)c(Br)ccc12
inactive: [1] -44.7% | [2] -26.6% | [3] -46.7% | [4] -25.1% | [5] -40% | [6] -52.1%

CCCCN(CCCC)Cc1ccnc(C)c1O
inactive: [1] -9.3% | [2] 5.85% | [3] -8.5% | [4] 8.7% | [5] 3.75% | [6] 7.9%

O/N=C1\CCCC\C1=N/O.O/N=C1\CCCC\C1=N/O.[Pt]
inactive: [1] 34.8% | [2] -0.8% | [3] 8.05% | [4] 19.3% | [5] -1.75% | [6] 8.05%

O=[N+]([O-])c1ccc(N/N=C(/c2ccc3ccccc3c2)c2ccccc2F)c([N+](=O)[O-])c1
inactive: [1] -9% | [2] -4.6% | [3] -12.2% | [4] -12% | [5] -1.85% | [6] -13.6%

CN(C)CC1CC(O)C(CN(C)C)CC1O (stereo not given)
inactive: [1] -6.2% | [2] -13.4% | [3] -20.2% | [4] -6.15% | [5] -6.25% | [6] -8.95%

O=C1C=C(Nc2ccccc2C(=O)CC(=O)C(=O)Nc2ccc(Cl)c(Cl)c2)c2ccccc2C1=O
inactive: [1] -14.1% | [2] 5.7% | [3] 3.2% | [4] -30.9% | [5] -24.2% | [6] -7.15%
